Activity increase over dofetilide control, less the hit threshold data for 50 molecules are collected here from PubChem BioAssay AID1835 (Johns Hopkins Ion Channel Center, 2009).

Each structure is given as a SMILES string. Among all 2,400 compounds or so, about 750 (31%) were called active.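 How the source made its calls: active means median signal gain over dofetilide-blocked control wells reaching their mean plus 3 SD, so readout 1 at least 0; inactive means the rest.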 Some of the results follow.

Voltage-gated inwardly rectifying potassium channel KCNH2 (Homo sapiens), sequence (Q12809 whole entry, looked up): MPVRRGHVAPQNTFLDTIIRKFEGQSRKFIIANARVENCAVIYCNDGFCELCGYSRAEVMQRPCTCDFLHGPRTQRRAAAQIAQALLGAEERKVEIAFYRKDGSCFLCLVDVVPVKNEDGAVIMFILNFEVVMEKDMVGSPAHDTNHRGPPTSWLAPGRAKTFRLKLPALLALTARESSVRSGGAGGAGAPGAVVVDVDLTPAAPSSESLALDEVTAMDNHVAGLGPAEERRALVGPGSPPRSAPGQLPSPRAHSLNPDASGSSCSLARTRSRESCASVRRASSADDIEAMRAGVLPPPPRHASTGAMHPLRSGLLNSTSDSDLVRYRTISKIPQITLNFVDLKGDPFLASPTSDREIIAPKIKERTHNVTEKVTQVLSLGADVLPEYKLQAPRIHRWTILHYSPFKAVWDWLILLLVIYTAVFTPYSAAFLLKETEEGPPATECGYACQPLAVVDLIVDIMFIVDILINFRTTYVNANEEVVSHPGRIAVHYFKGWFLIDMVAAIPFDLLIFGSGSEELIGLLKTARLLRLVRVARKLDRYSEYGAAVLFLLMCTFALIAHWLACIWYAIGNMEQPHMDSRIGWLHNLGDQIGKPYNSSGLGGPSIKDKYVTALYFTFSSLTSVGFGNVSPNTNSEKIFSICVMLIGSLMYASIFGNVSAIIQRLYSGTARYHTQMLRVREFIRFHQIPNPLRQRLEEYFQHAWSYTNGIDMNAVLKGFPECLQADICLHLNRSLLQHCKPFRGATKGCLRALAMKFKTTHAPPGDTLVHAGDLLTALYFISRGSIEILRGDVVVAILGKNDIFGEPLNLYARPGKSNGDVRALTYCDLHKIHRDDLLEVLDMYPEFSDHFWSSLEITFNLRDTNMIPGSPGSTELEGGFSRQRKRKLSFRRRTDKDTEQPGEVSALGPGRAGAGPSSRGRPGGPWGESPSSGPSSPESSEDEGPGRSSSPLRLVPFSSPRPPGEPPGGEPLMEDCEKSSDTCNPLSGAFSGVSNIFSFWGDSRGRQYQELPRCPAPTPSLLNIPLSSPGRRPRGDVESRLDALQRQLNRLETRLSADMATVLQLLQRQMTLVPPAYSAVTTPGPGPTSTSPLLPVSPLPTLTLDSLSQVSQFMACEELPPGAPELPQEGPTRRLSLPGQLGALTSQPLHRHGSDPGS

The experiment addresses Voltage-gated inwardly rectifying potassium channel KCNH2 (Homo sapiens) (UniProt Q12809). The experiment can be described thus: modulators restoring hERG flux under dofetilide – cell-based, thallium flux, duplicate retest, dofetilide IC70, confirmation (AID 1835). The conditions noted are these: hERG cell line, FluxOR thallium flux, dofetilide-blocked; at 10 µM; stronger effect = higher value.
Take `COC(=O)c1ccc(Oc2ccc(S(=O)(=O)N3CCCCC3)cc2N)cc1`: the activity increase over dofetilide control, less the hit threshold was -12% (inactive). Then `CCCCCCCc1c(O)nc(SCC(=O)O)[nH]c1=O`, with -6% (inactive). Then `Oc1c(Cl)cc(Cl)cc1/C=N/c1ncn[nH]1`, with 15% (active); and `N/C(=N\OCc1ccccc1)c1nonc1N`, with -16% (inactive); and `O=C(NC(=S)Nc1cccc([N+](=O)[O-])c1)c1ccco1`, with -16% (inactive).

Regarding `COc1ccccc1C(=O)NNC(=O)C(=O)Nc1ccc(C)cc1`, the activity increase over dofetilide control, less the hit threshold is 77% (active).

As for `CC(Oc1ccc(Cl)cc1)/C(N)=N/O` (stereo not given), the activity increase over dofetilide control, less the hit threshold was -20% (inactive). Then `O=C(COc1ccc(S(=O)(=O)NCc2ccccc2)cc1Cl)NCC1CCCO1` (stereo not given), with -26% (inactive); and `O=C(NCC1CCCO1)c1ccc2c(=O)n(Cc3ccco3)c(SCC(=O)N3CCCC3)nc2c1` (stereo not given), with 0% (inactive). Then `O=C(N/N=C/c1ccccn1)c1cc(-c2ccc(Br)cc2)nc2ccccc12`, with -46% (inactive); and `CCCCCn1c(=S)[nH]c2ncccc2c1=O`, with 40% (active).

In the case of `Cn1ncc2c(O/N=C(\N)c3ccc(C(F)(F)F)cc3)ncnc21`, the activity increase over dofetilide control, less the hit threshold was -15% (inactive). Then `Cc1cc(NC(=O)CCCn2cnc([N+](=O)[O-])n2)no1`, with -9% (inactive). Then `O=C(O)c1ccc2c(c1)C(=O)N(c1cc([N+](=O)[O-])ccn1)C2=O`, with -3% (inactive); and `CC(C)NC(=O)Nc1n[nH]c(Nc2ccc(Cl)cc2)n1`, with -1% (inactive); and `CCOC(=O)N1CCC(N2C(=O)c3ccccc3C2Nc2cccnc2)CC1` (stereo not given), with 11% (active). Then `CC(C)Oc1ccc(CNC(=O)C2CCN(C(=O)N3CCOc4ccccc43)CC2)cc1`, with -31% (inactive); and `O=C(N/N=C1/C(=O)c2cccc3cccc1c23)c1ccc(Cl)cc1`, with 52% (active).

In the case of `O=C(COc1ccccc1)Nc1ccc(S(=O)(=O)Nc2ccccn2)cc1`, the activity increase over dofetilide control, less the hit threshold is -18% (inactive). Turning to `COc1ccc2nc(/N=C/c3c(C)[nH]n(-c4ccc(C)cc4C)c3=O)sc2c1`, the activity increase over dofetilide control, less the hit threshold was 88% (active). Then `CCOC(=O)Cc1csc(NC(=S)NC(=O)c2ccc(C)cc2)n1`, with -18% (inactive). Then `C/C(=N/NC(=O)c1cc2ccccc2cc1O)c1ccco1`, with 40% (active); and `O=C(NC(=S)N1CCCc2ccccc21)c1ccccc1`, with -18% (inactive); and `Cc1cc(C(=O)N/N=C/c2ccc(O)c([N+](=O)[O-])c2)n[nH]1`, with -13% (inactive). Take `CCOc1ccc(NC(=S)NS(=O)(=O)c2cc(Br)ccc2OCC)cc1`: the activity increase over dofetilide control, less the hit threshold was 37% (active).

Turning to `Cc1cccc(C(=O)NC(=S)N(C)C2CCCCC2)c1`, the activity increase over dofetilide control, less the hit threshold was 21% (active). As to `C=CCN(c1ccccc1)S(=O)(=O)c1cccc(C(=O)Nc2nnc(SCC)s2)c1`, the activity increase over dofetilide control, less the hit threshold is -4% (inactive). Then `O=C(CN(C(=O)CNS(=O)(=O)c1ccc(F)cc1)c1cccc(F)c1)NCC1CCCO1` (stereo not given), with -17% (inactive). Then `COC(=O)c1c(N2C(=O)CC(Sc3ncccc3C(=O)O)C2=O)sc(C)c1C` (stereo not given), with -14% (inactive); and `CN1C(=O)c2ccc(C(=O)NCc3ccccc3)cc2C1=O`, with -16% (inactive).

For `CN(C)S(=O)(=O)c1cc(NC2CC(=O)N(c3ccc(F)cc3)C2=O)ccc1Cl` (stereo not given), the activity increase over dofetilide control, less the hit threshold was -2% (inactive). Then `COc1ccc(C(CC(=O)N2CCOCC2)c2c(O)cc(OC)cc2OC)cc1` (stereo not given), with -13% (inactive); and `C/C(=C\C(=O)c1ccncc1)Nc1ccccc1O`, with -7% (inactive); and `O=C(NC(=S)N1CCCCCC1)c1ccc(Cl)cc1Cl`, with 11% (active). Then `CC(Oc1ccc(Cl)cc1Cl)C(=O)NC(=S)N1CCc2ccccc21` (stereo not given), with 36% (active); and `COC(=O)c1cc(S(=O)(=O)NCC2CCN(Cc3cc(C)ccc3C)CC2)c[nH]1`, with -12% (inactive). Then `COc1cccc(C(=O)CC(=O)C(=O)Nc2ccc(C)cc2Cl)c1`, with 50% (active); and `CN(C)/C(=N\S(=O)(=O)c1ccccc1)c1ccc(F)cc1`, with -9% (inactive); and `Cc1cc(=O)[nH]c(SCC(=O)Nc2ccccc2C#N)c1C#N`, with -4% (inactive).

With `COc1cc(S(=O)(=O)NCC2COCCO2)ccc1-n1cnnn1` (stereo not given), the activity increase over dofetilide control, less the hit threshold was -17% (inactive). Then `O=C(Nc1ccccc1C(=O)O)c1ccc(NC(=O)C2CC2)cc1`, with -2% (inactive); and `Cc1cc2nccc(-c3ccc(Cl)cc3Cl)n2n1`, with -3% (inactive).

For the molecule `COc1cccc(C(=O)NNC(=O)C(=O)Nc2ccc(C)c(Cl)c2)c1`, the activity increase over dofetilide control, less the hit threshold was 54% (active). Regarding `CCOc1ccccc1C(=O)NC1CC2CCCC(C1)N2Cc1nnnn1Cc1ccco1` (stereo not given), the activity increase over dofetilide control, less the hit threshold is -24% (inactive). Then `COCCNC(=O)C(=O)N/N=C/c1ccc(C(=O)OC)cc1`, with -11% (inactive); and `O=c1c(-c2ccccc2)nc(-c2ccccc2)cn1O`, with 33% (active); and `Cc1nn(CC(=O)Nc2ccc(C(=O)N3CCCC3)cc2)c(=O)c2ccccc12`, with -11% (inactive). Then `S=C(NCc1ccco1)N1CCN(c2nc(-c3ccccc3)cs2)CC1`, with -13% (inactive); and `CCOC(=O)c1ccc(Oc2cc(C)nc(SC)n2)cc1`, with 10% (active); and `COC(=O)c1ccc(-n2c(C)nc(=O)c(-c3ccccc3)c2C)cc1`, with -13% (inactive).
